# In ChEMBL document CHEMBL3988442, “University of Dundee, Small-Polar-MMV Screening Library” (2021):
# Out of some 48,000 compounds screened, about 13,000 (27%) showed an effect of 50% or more. The list shows a part of the results.
# Tested on: Wolbachia pipientis
# Assay: Anti-Wolbachia Cell-Based Screen
# Format: functional
# Design: scale not given: in the data most compounds retested in dose-response had high values
# Settings: 5 µM
row,SMILES,Percent Effect
1,CN1CCCN(S(C)(=O)=O)c2cc(F)ccc21,-11.53%
2,COCCNC(=O)[C@@]12CCO[C@@H]1CCN(Cc1scnc1C)C2.O=C(O)C(F)(F)F,6.926%
3,CCCN1CCN(C(=O)C(C)n2cc(Br)cn2)CC1 (centres undefined),6.17%
4,Cc1n[nH]c(C)c1NC(=O)c1cccc(OCC(F)(F)F)n1,9.795%
5,O=C1CC(c2ccc3c(c2)OCO3)c2cn[nH]c2N1 (centres undefined),104.3%
6,O=C1NCCO[C@H]2CN(C(=O)CCc3ccc(Cl)cc3)CC[C@@H]12,1.273%
7,Cc1noc(C)c1CSc1nc(=O)ccn1C(C)C,-1.27%
8,CCCOCC(=O)Nc1ncc(I)cc1C,-6.497%
9,COc1cccc(OCC(=O)NS(=O)(=O)c2ccc(Br)s2)c1,93.04%
10,COc1ccc(CN2CCC3(CC2)NC(=O)CC3c2ccncc2)cc1.O=C(O)C(F)(F)F.O=C(O)C(F)(F)F (centres undefined),4.952%
11,O=C(COc1cccc(Br)c1)N1CCOCC1c1ncon1 (centres undefined),-1.613%
12,CN(C)c1cc(N2CCN(c3ccccn3)CC2)ncn1,109.8%
13,O=C(NCc1ccco1)[C@H]1C[C@@H]2CCN(c3nncs3)C[C@H]2O1.O=C(O)C(F)(F)F,106%
14,Cc1nn(C)cc1CN1C[C@@H]2CC[C@H](C1)N(Cc1c(C)noc1C)C2=O,-0.3171%
15,CCOc1ccc(NC(C)C(=O)NCCc2cccs2)cc1CO (centres undefined),-30.37%
16,Clc1ccc(CN2CCC(C3CCN(Cc4cccnc4)CC3)C2)cc1 (centres undefined),-5.932%
17,COC(=O)C(C)(C)NC(=O)c1cnc(C(C)(C)C)s1,-1.472%
18,O=C(O)C(F)(F)F.O=C1N(CC2CC2)CCC12CCCN(c1ncc(F)cn1)C2 (centres undefined),107.4%
19,O=C(Cn1cc(Cl)cn1)Nc1ccc2c(c1)OCO2,1.967%
20,CC(C)CC(NC(=O)CN(C)c1cnccn1)c1cccs1 (centres undefined),9.121%
21,Cc1ccn(CCC(=O)NCc2ccco2)n1,113.3%
22,Cn1ccnc1-c1nccn1-c1cccc(CN2CCCC2)c1,-8.491%
23,CC1CCN(c2ncc(C#N)c(N)n2)CC1,102.6%

row,SMILES,Percent Effect
1,Cc1cc(-c2cnc(NC3CCCC3)nc2-c2ccoc2C)on1,-4.074%
2,O=C(NCCCn1ccnc1)Nc1ccn(CCc2ccccn2)n1,-2.122%
3,Cc1ccc(S(=O)(=O)N2CCC(N3CCCCC3)CC2)cc1C,2.331%
4,Cc1nc(-c2ccsc2)ccc1C(=O)NCCC1CCCO1 (centres undefined),-16.18%
5,O=C(O)c1nnn(Cc2cccc(C(F)(F)F)c2)c1-c1ccncc1,-2.735%
6,Cc1cccc(C(C(=O)N(C)CCc2cn[nH]c2)N(C)C)c1 (centres undefined),-40.91%
7,O=C(c1ccc(-n2cccn2)cc1Cl)N1CCCC(O)(CO)C1 (centres undefined),-12.88%
8,CN1N=C(C(=O)N2CCCC(CCc3ccccc3)C2)CCC1=O (centres undefined),-44.22%
9,CC(C)OCCN1CCN(C(=O)c2cccc(CC#N)c2)CC1,4.967%
10,O=C(CN1CCC(N2CCNC2=O)CC1)NCC(F)(F)F,-6.225%
11,Cc1ccnc(OCC(=O)N2CCN(c3ncccn3)CC2)n1,1.434%
12,CN1Cc2ccccc2CC2(CCN(c3ncc(F)cn3)CC2)C1=O,-14.24%
13,Cc1ccc(CN2CCNC(=O)C2CC(=O)NCc2n[nH]c(C)n2)cc1 (centres undefined),3.294%
14,O=C(NCc1cc[nH]n1)N(CCCO)C1CCc2ccccc21 (centres undefined),9.826%
15,Cn1nc(C(=O)N2CCCC(n3cncn3)C2)ccc1=O (centres undefined),-5.25%
16,COc1cccc(CNCc2cccnc2)c1,125.9%
17,O=C(C1SCCc2sccc21)N1CCN(CCO)CC1 (centres undefined),1.361%
18,CC(C)Cn1cncc1CNC1CCSC1 (centres undefined),0.928%
19,COC1COC2(CCN(C(=O)c3ccc4ccccc4c3)CC2)C1 (centres undefined),112.4%
20,O=C1CC(NCc2ccncc2)CN1CCc1cccc(Cl)c1 (centres undefined),73.7%
21,CCOc1ccccc1-c1noc(CN2CCCC(O)C2)n1 (centres undefined),-2.765%
22,CCS(=O)(=O)CC(=O)N1CCCC(c2noc(C(C)C)n2)C1 (centres undefined),-6.108%
23,Cc1nc(CNCC(O)COc2ccc3c(c2)OCO3)cs1 (centres undefined),-10.52%

row,SMILES,Percent Effect
1,Cn1ccc(CNC(=O)N2CCC(C3(C)OCCO3)CC2)c1,7.37%
2,Cc1ccc(N2CCCC(N(C)Cc3nc(C)c(C)o3)C2)nn1 (centres undefined),-10.05%
3,NCC1Cc2cc(-c3nccc(N4CCC(O)CC4)n3)cc(F)c2O1 (centres undefined),-9.833%
4,Cc1cc(CNC(=O)c2cc(C(C)C)n(C)n2)ccc1S(C)(=O)=O,-6.268%
5,CCS(=O)(=O)N1CCC2(CCC(N3CCCC3)c3ccccc32)CC1.O=C(O)C(F)(F)F (centres undefined),6.992%
6,CC(=O)N[C@@H]1CN(C(=O)c2ccncc2)C[C@H]1c1ccc(C)cc1,-2.552%
7,c1ncn(CC2CN(Cc3csc(C4CCCC4)n3)CCO2)n1 (centres undefined),-2.779%
8,COc1ccc(S(=O)(=O)N2CCC(O)(CN(C)C)C2)cc1 (centres undefined),122.7%
9,O=C(C(CNCc1ccncc1)c1ccccc1)N1CCOCC1 (centres undefined),0.2839%
10,CCOc1cc(C(=O)N2CCCC(c3noc(CC)n3)C2)ccn1 (centres undefined),112.4%
11,Cn1cc(C2CCCN2C(=O)Cn2ccc3ccccc32)cn1 (centres undefined),10.33%
12,O=c1[nH]cc(N2CCOCC2)c(=O)[nH]1,76.31%
13,c1cnnc(N2CCCC2CNc2ncnc3c2CCC3)c1 (centres undefined),2.71%
14,CC(=O)N1CC[C@H]2CC(=O)N(CCc3c[nH]cn3)CC[C@H]2C1,10.36%
15,O=C(Cc1cccs1)N1Cc2nc(COCC3CC3)oc2C1,106.2%
16,O=C(c1cnc(NCC2CCCO2)c(Cl)c1)N1CCCCC1 (centres undefined),21.16%
17,Cc1nn(C)cc1CN1CCCCCC1c1ccc(Cl)cc1 (centres undefined),98.47%
18,Clc1ccc2[nH]c3c(c2c1)CCCC3c1nn[nH]n1 (centres undefined),91.29%
19,CCN1CC(COC(C)(C)C)Oc2ccncc2S1(=O)=O (centres undefined),103.5%
20,Cc1ncccc1C(=O)Nc1ccc2ccn(CCN(C)C)c2c1,-6.665%
21,COCCC(=O)N1C[C@H]2CCC[C@@]2(COC)C1,114%
22,CN(CC1CCC1)C(=O)c1ccc(-c2nc(C3CC3)n[nH]2)cc1,0.7414%
23,CCN1CCOCC2(CCCN(C(=O)c3cccc(O)c3)C2)C1 (centres undefined),105.1%
